PubChem BioAssay AID1006 (Sanford-Burnham Center for Chemical Genomics, 2008)
In all, about 200,000 compounds went through this assay and about 3,000 (1.5%) were called active.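 Rule for the calls: active = inhibition above about 50% when tested at 10 µM (limit read from the data); inactive = the rest.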 For the sample, actives were picked, then their nearest neighbours and some compounds at random.

biological target: Luciferin 4-monooxygenase (Photinus pyralis) (UniProt P08659); assay: firefly luciferase enzyme inhibitors, primary screen, artefact control for luciferase-based inhibitor screens, biochemical, luminescence, ATPLite (AID 1006); conditions: 10 min, at 10 µM, active compounds read high
Sequence (P08659 whole entry, looked up): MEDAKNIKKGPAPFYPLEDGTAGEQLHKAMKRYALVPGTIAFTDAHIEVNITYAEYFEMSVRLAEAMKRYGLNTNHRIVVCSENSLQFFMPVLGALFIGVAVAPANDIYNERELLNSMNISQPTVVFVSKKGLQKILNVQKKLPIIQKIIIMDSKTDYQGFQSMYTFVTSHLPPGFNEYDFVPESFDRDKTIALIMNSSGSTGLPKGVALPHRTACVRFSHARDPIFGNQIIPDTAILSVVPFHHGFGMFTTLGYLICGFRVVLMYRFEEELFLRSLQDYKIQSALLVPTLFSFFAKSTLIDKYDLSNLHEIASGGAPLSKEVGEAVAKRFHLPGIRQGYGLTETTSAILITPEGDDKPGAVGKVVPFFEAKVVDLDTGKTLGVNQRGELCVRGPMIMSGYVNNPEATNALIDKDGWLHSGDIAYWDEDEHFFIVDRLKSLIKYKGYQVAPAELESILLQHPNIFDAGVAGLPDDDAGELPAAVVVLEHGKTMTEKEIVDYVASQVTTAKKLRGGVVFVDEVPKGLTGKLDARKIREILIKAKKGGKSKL

Structure (SMILES)	inhibition
CCCn1c(=O)c(-c2ccccc2)c(O)c2ccccc21	0.1% (inactive)
CCc1nnc(NC(=O)c2sc3nc(C)cc(COC)c3c2N)s1	-1.1% (inactive)
Brc1ccc2nc(N3CCCC3)sc2c1	35.9% (inactive)
COc1cccc(/C=C/C(=O)Nc2ccc3c(c2)OCCO3)c1	86.5% (active)
Cc1nnc(N/N=C/C2CC=CCC2)[nH]c1=O (stereo unspecified)	-4% (inactive)
CCOc1ncccc1C(=O)OCc1cn2cc(Cl)ccc2n1	-4.4% (inactive)
CCOC(=O)C1(Cc2ccccc2C(F)(F)F)CCN(C(=O)c2cc(C)n(C)n2)CC1	-9.5% (inactive)
COc1ccc(-c2cc(C(=O)n3cnc4ccccc43)c3ccccc3n2)cc1	36.7% (inactive)
Cc1ccc(C)c(NC(=S)NCC(c2cccnc2)N2CCOCC2)c1 (stereo unspecified)	-5.6% (inactive)
N=c1oc2ccccc2cc1C(=O)N/N=C/c1ccccc1	56.7% (active)
Cn1c(=NC(=O)CSCC(=O)N2CCCCC2)sc2ccccc21	-5% (inactive)
CCN(C(=O)COC(=O)c1cc(S(=O)(=O)N2CCc3ccccc32)ccc1OC)C1CCS(=O)(=O)C1 (stereo unspecified)	-6.8% (inactive)
CCOc1ccc(-c2nnc(-c3ccco3)o2)cc1	79.2% (active)
O=C(Nc1ccccc1)Nc1nc2ccccc2s1	52.9% (active)
Cc1ccc(N(CC(=O)Nc2cccc(N(C)S(C)(=O)=O)c2)S(C)(=O)=O)cc1	1.1% (inactive)
Oc1ccc(-c2[nH]ncc2-c2nc3ccccc3s2)c(O)c1	-7.2% (inactive)
Cc1cc(/C=C2/C(=N)N3C(=NC2=O)SN=C3S(C)(=O)=O)c(C)n1-c1ccccc1	89.9% (active)
COc1ccc2nc(N3CCCC(O)C3)c(C#N)cc2c1 (stereo unspecified)	54.6% (active)
O=C(Oc1ccccc1)c1ccc2nccnc2c1	13.3% (inactive)
Cc1ccc(OC(=O)c2cc3ccccc3o2)cc1	73.3% (active)
S=C(c1ccc(-c2ccccc2)o1)N1CCCCC1	83.4% (active)
O=C(c1cncc(Br)c1)N1CCN(c2ccc([N+](=O)[O-])cc2)CC1	-0.9% (inactive)
COc1ccc(C(=O)Nc2nncs2)c(OC)c1	40% (inactive)
O=C(CC1CCCCC1)NCc1ccc(F)cc1	-3.7% (inactive)
CC(=O)Nc1ccc(-c2csc(NC(=O)Nc3ccccc3)n2)cc1	-0.4% (inactive)
COc1cccc(OC)c1C(=O)Nc1ccc(N2CCCCC2)cc1	-8.2% (inactive)

Structure (SMILES)	inhibition
COc1ccccc1N1CCN(CC(=O)NCCc2ccc(S(N)(=O)=O)cc2)CC1	-3% (inactive)
CCn1nc(C)cc1C(=O)N1CCCC(C(=O)c2cccc(OC)c2)C1 (stereo unspecified)	5.6% (inactive)
N/C(=N\OC(=O)CCC1CCCCC1)c1ccccn1	71.2% (active)
CCOc1ccc(/C=C(/NC(=O)c2ccccc2)C(=O)NCCC(=O)O)cc1	-10.4% (inactive)
CC(NC(=S)NC1CCCCC1)C(c1ccccc1)N1CCOCC1 (stereo unspecified)	-6% (inactive)
O=C(N/N=C/c1ccc(OCC2COCCO2)cc1)c1ccc(Br)cc1 (stereo unspecified)	2.2% (inactive)
COc1ccc(C(=O)NCc2cn3ccccc3n2)cc1	-1.1% (inactive)
O=C(Nc1cccnc1)c1noc2c1CCCCC2	57.5% (active)
Cc1cccc(C)c1-n1c(C)cc(/C=C2\C(=O)NN(c3ccccc3)C2=O)c1C	13.6% (inactive)
Cc1cc(C2=NNC(=Nc3ccc(S(=O)(=O)N4CCOCC4)cc3)SC2)c(C)n1CC1CCCO1 (stereo unspecified)	-3% (inactive)
Nc1nnc(SCC(=O)OCc2ccc(Cl)c(Cl)c2)s1	-3.7% (inactive)
CCC1C=C(c2ccccc2)C=CN=C1N(CC)CC (stereo unspecified)	-5% (inactive)
Cc1ccc(CN2CCN(Cc3ccc(OCCO)cc3)CC2CCO)o1 (stereo unspecified)	-7% (inactive)
O=C(N/N=C/c1coc2ccccc2c1=O)c1cc2ccccc2o1	-6.6% (inactive)
CCOc1ccc(C(=O)Nc2ccncc2)cc1	11.8% (inactive)
COc1ccc(-n2cc(CNC3CCOCC3)c(-c3cccc(F)c3)n2)cc1	-2.3% (inactive)
N#Cc1ccc(N2Cc3ccccc3/C2=N/C(=O)Nc2ccc(Cl)cc2)cc1	-4.6% (inactive)
C=CCn1c(C)cc(C2=NNC(=NCC)SC2)c1C	96.5% (active)
CCCn1nc(Oc2nc(NC(C)C)nc(N(C)C)n2)ccc1=O	-7.4% (inactive)
c1ccc(Nc2nc(N3CCOCC3)c3ccccc3n2)cc1	2% (inactive)
Cc1ccc2[nH]c(C(=O)O)c(NC(=O)c3ccccc3[N+](=O)[O-])c2c1	-4.8% (inactive)
CC(C)c1cc(NCc2ccccn2)n2c(nc3ccccc32)c1C#N	-5.4% (inactive)
CC(=O)Nc1ccc(NC(=O)CSc2nnc(COc3ccccc3C)n2CC2CCCO2)cc1 (stereo unspecified)	-2.3% (inactive)
Cc1ccc(N(C(=O)Cc2cccs2)C(C(=O)NCC2CCCO2)c2ccncc2)cc1 (stereo unspecified)	-3.7% (inactive)
CCN(CC)c1ccc(/C=N/Nc2nc(C)cc(=O)[nH]2)cc1	26.8% (inactive)
COc1cccc(-c2ccc(SCC(=O)N3CCN(c4ccccc4)CC3)nn2)c1	-6.1% (inactive)

Structure (SMILES)	inhibition
O=C(Nc1nnc(Cc2ccc(Cl)cc2)s1)c1cccnc1	7.5% (inactive)
CC(=C/c1ccccc1)/C=N/NC(=O)c1cc(C)oc1C	78.3% (active)
COc1cccc(/C=N/Nc2cc(C)nc(-c3ccccc3O)n2)c1O	9.6% (inactive)
O=C1CC(c2ccccc2)=NN1c1ccc([N+](=O)[O-])cc1	-2.5% (inactive)
O=C(/C=C\NCC(=O)c1ccccc1)c1ccccc1	14.5% (inactive)
CSCc1ccc(C(=O)Nc2cc(C)cc(C)c2)cc1	77.9% (active)
Cc1cccc2c(=O)n3c(nc12)CCCCC3	-5.2% (inactive)
CC(C)=C1SC(N2CCN(c3cccc(C)c3)CC2)=NC1=O	-5.6% (inactive)
CC(C)c1nc(-c2ccccn2)no1	-5.3% (inactive)
C=CCc1cccc2cc(C(=O)Nc3ccc(NC(C)=O)cc3)c(=O)oc12	-2.7% (inactive)
CC(C)NC(=S)NN=C1CCCCCCCCCCC1	-6.7% (inactive)
CCC(=O)Nc1cccc(NC(=O)c2cccnc2)c1	-0.5% (inactive)
O=C(O)CCCCc1nc2ccccc2s1	6.8% (inactive)
Cc1ccnc(SCC(N)=O)n1	-1.6% (inactive)
c1ccc(-c2noc(-c3cccs3)n2)nc1	71.2% (active)
COCCn1c(Cc2cccn2C)nnc1SCC(=O)Nc1nccs1	-5.3% (inactive)
CN(C)CCCn1c(SCCN2C(=O)c3ccccc3C2=O)nc2ccccc2c1=O	-5.8% (inactive)
CCOc1ccc(/C=N/NC(=O)C(C)Sc2ccccn2)cc1OCC (stereo unspecified)	-6% (inactive)
Cc1ccc(N/C=C/C(=O)c2ccccc2)cc1C	91.4% (active)
Cc1ccc(-c2cc(N)on2)cc1	17.5% (inactive)
COc1ccc(NC(C(=O)Nc2cccc(C(C)=O)c2)c2ccccc2)cc1 (stereo unspecified)	1.7% (inactive)
CCC(C)(C)C1CCC(=NNC(=O)c2ccc(Br)o2)CC1 (stereo unspecified)	-7.3% (inactive)
Cc1c(C(=O)Nc2ccccc2)sc2nc3n(c(=O)c12)CCCCC3	-3.9% (inactive)
O=C(C1=C[C@H](c2coc3ccccc3c2=O)C[C@H](OCc2ccc(CO)cc2)O1)N1CCN(Cc2ccccc2)CC1	-6.2% (inactive)
CCc1ccc2nc3sc(C(=O)Nc4nnc(CC)s4)c(N)c3cc2c1	51.9% (active)
CCCN(CC1COc2ccccc2O1)C(=S)Nc1ccc(C)cc1 (stereo unspecified)	-6.7% (inactive)

Structure (SMILES)	inhibition
O=C(Nc1ccn(Cc2ccccc2)n1)c1n[nH]c([N+](=O)[O-])c1Cl	83% (active)
CSc1cc(C)[nH]c(=O)n1	0.8% (inactive)
C/C(=N\N=C(N)N)c1ccc(Cl)cc1	-7.1% (inactive)
CCOc1ccc(C(=O)Nc2cccc(-c3ccc4nncn4n3)c2)cc1	37.7% (inactive)
NS(=O)(=O)c1ccc(N2C(=O)C3C4CC(C(Br)C4Br)C3C2=O)cc1 (stereo unspecified)	-4.1% (inactive)
CC(C)=CCN1CCN(Cc2ccc(Oc3ncccn3)cc2)CC1CCO (stereo unspecified)	-0.1% (inactive)
O=C(CSc1nc2ccccc2[nH]1)c1cccs1	5.4% (inactive)
Cc1ccc(NC(=S)N(Cc2ccco2)C(C)c2cccs2)cc1 (stereo unspecified)	3.7% (inactive)
COc1ccc(N2CCN(C(=O)CSc3nc4cc(OC)c(OC)cc4cc3C#N)CC2)cc1	-6.5% (inactive)
Cc1ccc(C)c(Cn2nnc3c(=O)[nH]c(C(=O)Nc4ccc(F)cc4)nc32)c1	-10.1% (inactive)
COc1ccc(/C=C/C(=O)Nc2cccnc2)cc1OC	13% (inactive)
COc1ccc(N2C(=O)/C(=C\c3ccco3)N=C2SCC(N)=O)cc1Cl	-5.8% (inactive)
Cc1ccc2nc(-c3cccc(Br)c3)cc(C(=O)Nn3cnnc3)c2c1	78.1% (active)
Cc1cccc(C2=N/C(=C/c3cccs3)C(=O)O2)c1	88.5% (active)
Cn1c(=O)n(Cc2ccco2)c(=N)c2c3c(sc21)CCCC3	-0.5% (inactive)
CC1CN(C(=S)SCC(=O)c2ccccc2)CC(C)O1 (stereo unspecified)	4.3% (inactive)
COc1cc(C(=O)Nc2nccs2)cc(OC)c1OC	-0.7% (inactive)
O=C(Nn1cnnc1)c1ccc([N+](=O)[O-])cc1	-5.5% (inactive)
CC(NC(=O)c1cccc2ccccc12)c1ccc2c(c1)CCCC2 (stereo unspecified)	-6.2% (inactive)
O=C(CN1CCC(O)(c2ccccc2)CC1)Nc1ccc2c(c1)OCCO2	-7.8% (inactive)
Cc1cc(OC(=O)c2ccccc2Cl)ccc1N1C(=O)CCC1=O	69% (active)
O=C1OC(/C=C/c2ccccc2)=NC/1=C/c1ccco1	53.5% (active)
c1ccc2[nH]c(-c3nc4ccccc4[nH]3)nc2c1	58.7% (active)
